The test system of one experiment is BMPR1A. The conditions noted are these: concentration: 1 μM, replicates: in singlicate; n = 1.
The subject of the next experiment is BMPR1B. The following applies: concentration: 1 μM, replicates: in singlicate; n = 1.
Another experiment has as its system BMPR2. The conditions noted are these: concentration: 1 μM, replicates: in singlicate; n = 1.
For another experiment, the system named is BMX. The conditions noted are these: concentration: 1 μM, replicates: in singlicate; n = 1.
A further experiment deals with BRAF. The conditions noted are these: concentration: 1 μM, replicates: in singlicate; n = 1.
Another experiment has as its system T1, BRK.
T1 construct: gene PTK6
The following applies: concentration: 1 μM, replicates: in singlicate; n = 1.

Another experiment concerns BRSK1. The conditions noted are these: concentration: 1 μM, replicates: in singlicate; n = 1.
Another experiment deals with BRSK2. The following applies: concentration: 1 μM, replicates: in singlicate; n = 1.
Another experiment relates to BTK. The following applies: n = 1.
For another experiment, the system named is BUB1. The following applies: concentration: 1 μM, replicates: in singlicate; n = 1.
A further experiment relates to CAMK1B. The following applies: concentration: 1 μM, replicates: in singlicate; n = 1.
A further experiment has as its system CAMK1D. The conditions noted are these: concentration: 1 μM, replicates: in singlicate; n = 1.
The subject of the next experiment is CAMK1G. The conditions noted are these: concentration: 1 μM, replicates: in singlicate; n = 1.
For another experiment, the system named is CAMK1. The conditions noted are these: concentration: 1 μM, replicates: in singlicate; n = 1.
The test system of another experiment is CAMK2A. The following applies: concentration: 1 μM, replicates: in singlicate; n = 1.
A further experiment concerns CAMK2B. The following applies: concentration: 1 μM, replicates: in singlicate; n = 1.
The test system of the next experiment is CAMK2D. The following applies: concentration: 1 μM, replicates: in singlicate; n = 1.
Another experiment has as its system CAMK2G. The following applies: concentration: 1 μM, replicates: in singlicate; n = 1.
For another experiment, the system named is CAMK4. The following applies: concentration: 1 μM, replicates: in singlicate; n = 1.
The next experiment concerns CAMKK1. The conditions noted are these: concentration: 1 μM, replicates: in singlicate; n = 1.
[1] abbreviates: concentration: 1 μM, replicates: in singlicate.

Each structure is given as a SMILES string. Where two headings read alike, the source gives them in different places.

The text below walks through data of paper PMC5540273 (PLoS ONE, 2017).
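Note: KINOMEscan kinase panel screen.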

Take `COc1ccccc1-c1ccc2c(NC(=O)C3CC3)n[nH]c2n1` [SB-711239]: the “%Inh” value in the experiment with BMPR1A was determined as 0%; in the experiment with BMPR1B, 0%; in the experiment with BMPR2 it was 10%; in the experiment with BMX, 16%; in the experiment with BRAF, 5%; with BRK it was 2%. Further, the “%Inh” value in the experiment on BRSK1 was 0%; with BRSK2 it was 2%; in the experiment on BTK (setting [1]), 32%; in the experiment on BUB1, 11%; with CAMK1B, 33%; in the experiment on CAMK1D, 12%. In addition, the “%Inh” value in the experiment with CAMK1G amounted to 27%; with CAMK1, 4%; in the experiment with CAMK2A it was 0%; with CAMK2B, 0%; in the experiment on CAMK2D it was 16%; in the experiment on CAMK2G it was 9%. For the same molecule, the “%Inh” value came out at 0% in the experiment with CAMK4 and 9% in the experiment with CAMKK1.
With `Cc1cccc(-c2nc(Nc3ccc4[nH]ncc4c3)c3ccccc3n2)n1` [GW857175], the “%Inh” value in the experiment on BMPR1A is listed as 60%; in the experiment on BMPR1B, 34%; in the experiment with BMPR2, 18%; with BMX, 15%; in the experiment with BRAF, 16%; in the experiment with BRK, 2%. Also, the “%Inh” value in the experiment with BRSK1 was 0%; with BRSK2, 0%; in the experiment on BTK (setting [1]), 10%; with BUB1, 65%; in the experiment on CAMK1B, 0%; with CAMK1D it was 0%. Besides, the “%Inh” value in the experiment on CAMK1G turned out to be 0%; in the experiment on CAMK1, 0%; with CAMK2A, 15%; with CAMK2B it was 3%; with CAMK2D it was 0%; in the experiment on CAMK2G, 0%. Further, the “%Inh” value with CAMK4 and with CAMKK1 was 0% throughout.
Turning to `NC(=O)c1nnc2ccccc2c1N`, the “%Inh” value in the experiment with BMPR1A was found to be 7%; in the experiment with BMPR1B it was 10%; in the experiment with BMPR2 it was 36%; in the experiment on BMX it was 90.1%; in the experiment with BRAF, 23%; with BRK, 9%. The “%Inh” value with BRSK1 was 22%; with BRSK2, 0%; with BTK (1 µM) it was 43%; in the experiment with BUB1 it was 12%; in the experiment on CAMK1B, 0%; in the experiment with CAMK1D, 13%. The “%Inh” value in the experiment with CAMK1G stood at 7%; with CAMK1, 14%; in the experiment with CAMK2A it was 0%; in the experiment with CAMK2B, 0%; in the experiment on CAMK2D it was 7%; with CAMK2G, 0%. Further, the figures for the “%Inh” value in the experiment with CAMK4 and in the experiment with CAMKK1 were 0% and 10%, respectively.
`COc1ccccc1CNC(=O)c1cc(C(=O)c2ccccc2C)c[nH]1` [GSK364507]: the “%Inh” value stood at 4% in the experiment on BMPR1A; 0% in the experiment on BMPR1B; 7% in the experiment on BMPR2; 8% in the experiment with BMX; 0% in the experiment with BRAF; 12% with BRK. Further, the “%Inh” value stood at 0% in the experiment on BRSK1; 95.2% with BRSK2; 0% in the experiment on BTK (setting [1]); 33% with BUB1; 7% in the experiment with CAMK1B; 0% in the experiment with CAMK1D. Moreover, the “%Inh” value in the experiment on CAMK1G worked out at 0%; in the experiment with CAMK1 it was 9%; with CAMK2A, 0%; with CAMK2B it was 0%; in the experiment on CAMK2D, 0%; in the experiment on CAMK2G it was 12%. In addition, the “%Inh” value stood at 0% in the experiment on CAMK4 and 7% with CAMKK1.
Turning to `COc1cc2nccc(Nc3ccc(NC(=O)c4ccc(C)cc4)c(O)c3)c2cc1OC.Cl` [GW440132], the “%Inh” value is listed as 1% with BMPR1A; 0% in the experiment on BMPR1B; 0% with BMPR2; 22% in the experiment on BMX; 0% with BRAF; 36% with BRK. Moreover, the “%Inh” value is recorded as 0% in the experiment with BRSK1; 3% in the experiment with BRSK2; 32% in the experiment with BTK (setting [1]); 31% with BUB1; 0% with CAMK1B; 20% in the experiment on CAMK1D. Further, the “%Inh” value in the experiment with CAMK1G is given as 6%; with CAMK1, 15%; in the experiment on CAMK2A, 0%; in the experiment on CAMK2B, 0%; in the experiment with CAMK2D it was 17%; in the experiment with CAMK2G, 35%. Besides, the “%Inh” value in the experiment on CAMK4 and in the experiment on CAMKK1 was 0% each time.
For `COc1ccc2nc(-c3cccc(C)n3)nc(Nc3ccncc3)c2c1` [GSK204919], the “%Inh” value with BMPR1A was 0%; with BMPR1B, 0%; with BMPR2, 0%; in the experiment on BMX, 27%; with BRAF, 0%; with BRK, 8%. For the same molecule, the “%Inh” value with BRSK1 was 4%; in the experiment on BRSK2, 0%; with BTK (setting [1]) it was 0%; in the experiment on BUB1, 38%; in the experiment on CAMK1B, 0%; with CAMK1D it was 2%. For the same molecule, the “%Inh” value is listed as 0% with CAMK1G; 5% in the experiment on CAMK1; 0% with CAMK2A; 0% with CAMK2B; 0% in the experiment with CAMK2D; 3% in the experiment on CAMK2G. Moreover, the “%Inh” value with CAMK4 and in the experiment on CAMKK1 was 0% in each case.
In the case of `COc1ccc(Nc2nccc(-c3cccc(NC(=O)c4cc5cc(F)ccc5[nH]4)c3)n2)cc1` [GSK1229782], the “%Inh” value in the experiment with BMPR1A was 10%; in the experiment with BMPR1B it was 0%; in the experiment on BMPR2, 15%; in the experiment on BMX, 16%; in the experiment with BRAF, 0%; with BRK, 22%. Besides, the “%Inh” value was 4% in the experiment on BRSK1; 12% with BRSK2; 31% in the experiment on BTK (setting [1]); 64% in the experiment on BUB1; 0% in the experiment with CAMK1B; 20% in the experiment on CAMK1D. Further, the “%Inh” value in the experiment with CAMK1G worked out at 13%; in the experiment with CAMK1 it was 36%; in the experiment on CAMK2A, 0%; in the experiment with CAMK2B, 0%; in the experiment on CAMK2D it was 23%; in the experiment on CAMK2G it was 34%. The “%Inh” value in the experiment on CAMK4 was determined as 0%; in the experiment on CAMKK1, 20%.
